# Results as given in the supplement of paper PMC10849652.
# About 7,900 targets were measured; listed, in parts, are those with a hit and a random draw of the rest. About 0.6% of all pairs of compound and target were hits. Values without a mark were called inactive.
# Compound: Cc1ncc(-c2ccnc(Nc3ccc(S(C)(=O)=O)cc3)n2)n1C(C)C
# Assay: log2 fold change, soluble protein after heating vs DMSO (PISA); higher = thermal stabilisation; K562 cells, 10 uM, 30 min; active = over 0.2 and 3.5 SD of the protein, either way, in both replicates (recomputed)
# Summary of the method: (§1)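 Thermal stability values are relative to control samples and come from duplicates. They are expressed as log2 fold changes. For measurement, K562 cells (2×10^6 cells/mL) received 10 μM compound for 30 min, and aliquots were heated for 3 min over 48°C-58°C, pooled, and extracted at 4°C in PBS with 0.5% NP-40. Soluble protein, the supernatant after 21,000xg for 90 min, was quantified by TMTpro 16plex LC-MS/MS with equalised channel sums.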
# UniProt Q15746, sequence (Q15746 whole entry, looked up): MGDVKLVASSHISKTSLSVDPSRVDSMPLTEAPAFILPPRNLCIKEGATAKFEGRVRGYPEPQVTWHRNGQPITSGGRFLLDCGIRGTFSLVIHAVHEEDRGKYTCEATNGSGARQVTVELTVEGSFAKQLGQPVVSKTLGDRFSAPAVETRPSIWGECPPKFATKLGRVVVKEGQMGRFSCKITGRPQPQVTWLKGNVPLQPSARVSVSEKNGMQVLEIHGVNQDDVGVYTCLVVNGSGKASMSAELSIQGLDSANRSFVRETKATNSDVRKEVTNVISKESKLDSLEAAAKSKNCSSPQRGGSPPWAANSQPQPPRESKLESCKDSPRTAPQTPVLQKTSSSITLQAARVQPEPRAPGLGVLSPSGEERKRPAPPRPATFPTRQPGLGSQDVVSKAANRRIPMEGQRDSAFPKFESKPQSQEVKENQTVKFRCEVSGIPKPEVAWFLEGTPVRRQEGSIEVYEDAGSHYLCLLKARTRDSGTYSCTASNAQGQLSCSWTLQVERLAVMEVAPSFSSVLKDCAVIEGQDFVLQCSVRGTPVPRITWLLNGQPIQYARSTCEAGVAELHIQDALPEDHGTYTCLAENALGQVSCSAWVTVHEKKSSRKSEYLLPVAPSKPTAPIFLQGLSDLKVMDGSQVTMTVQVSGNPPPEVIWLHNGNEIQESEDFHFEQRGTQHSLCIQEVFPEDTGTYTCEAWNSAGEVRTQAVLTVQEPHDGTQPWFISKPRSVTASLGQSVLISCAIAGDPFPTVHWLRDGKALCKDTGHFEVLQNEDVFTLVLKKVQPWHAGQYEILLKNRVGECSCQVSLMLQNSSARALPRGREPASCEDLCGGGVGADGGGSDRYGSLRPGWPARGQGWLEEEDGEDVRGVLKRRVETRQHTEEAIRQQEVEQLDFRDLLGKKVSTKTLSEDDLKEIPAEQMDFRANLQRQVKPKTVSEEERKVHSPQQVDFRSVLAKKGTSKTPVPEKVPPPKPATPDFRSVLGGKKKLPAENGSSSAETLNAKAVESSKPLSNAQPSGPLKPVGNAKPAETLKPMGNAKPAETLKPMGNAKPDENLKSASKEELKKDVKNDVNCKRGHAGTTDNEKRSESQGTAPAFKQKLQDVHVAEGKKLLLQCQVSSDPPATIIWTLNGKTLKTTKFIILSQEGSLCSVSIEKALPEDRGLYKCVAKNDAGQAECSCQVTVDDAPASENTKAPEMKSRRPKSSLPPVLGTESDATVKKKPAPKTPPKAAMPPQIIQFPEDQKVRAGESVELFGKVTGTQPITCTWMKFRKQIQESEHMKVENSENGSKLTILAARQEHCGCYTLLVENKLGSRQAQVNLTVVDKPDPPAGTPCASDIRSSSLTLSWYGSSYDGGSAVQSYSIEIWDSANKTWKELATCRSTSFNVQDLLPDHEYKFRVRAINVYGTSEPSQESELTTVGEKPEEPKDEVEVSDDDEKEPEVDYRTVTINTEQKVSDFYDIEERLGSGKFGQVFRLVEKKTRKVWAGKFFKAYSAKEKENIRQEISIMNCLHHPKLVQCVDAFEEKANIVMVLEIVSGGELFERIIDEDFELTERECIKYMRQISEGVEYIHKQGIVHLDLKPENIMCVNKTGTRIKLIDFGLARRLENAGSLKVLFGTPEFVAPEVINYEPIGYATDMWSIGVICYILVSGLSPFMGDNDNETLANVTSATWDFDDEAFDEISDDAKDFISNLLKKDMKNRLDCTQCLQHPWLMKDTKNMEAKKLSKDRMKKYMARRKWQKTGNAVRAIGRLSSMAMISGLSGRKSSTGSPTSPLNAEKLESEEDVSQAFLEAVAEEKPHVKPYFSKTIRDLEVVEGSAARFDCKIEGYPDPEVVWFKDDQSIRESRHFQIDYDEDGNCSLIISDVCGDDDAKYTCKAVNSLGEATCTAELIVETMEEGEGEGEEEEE
# UniProt Q96H55, sequence (Q96H55 whole entry, looked up): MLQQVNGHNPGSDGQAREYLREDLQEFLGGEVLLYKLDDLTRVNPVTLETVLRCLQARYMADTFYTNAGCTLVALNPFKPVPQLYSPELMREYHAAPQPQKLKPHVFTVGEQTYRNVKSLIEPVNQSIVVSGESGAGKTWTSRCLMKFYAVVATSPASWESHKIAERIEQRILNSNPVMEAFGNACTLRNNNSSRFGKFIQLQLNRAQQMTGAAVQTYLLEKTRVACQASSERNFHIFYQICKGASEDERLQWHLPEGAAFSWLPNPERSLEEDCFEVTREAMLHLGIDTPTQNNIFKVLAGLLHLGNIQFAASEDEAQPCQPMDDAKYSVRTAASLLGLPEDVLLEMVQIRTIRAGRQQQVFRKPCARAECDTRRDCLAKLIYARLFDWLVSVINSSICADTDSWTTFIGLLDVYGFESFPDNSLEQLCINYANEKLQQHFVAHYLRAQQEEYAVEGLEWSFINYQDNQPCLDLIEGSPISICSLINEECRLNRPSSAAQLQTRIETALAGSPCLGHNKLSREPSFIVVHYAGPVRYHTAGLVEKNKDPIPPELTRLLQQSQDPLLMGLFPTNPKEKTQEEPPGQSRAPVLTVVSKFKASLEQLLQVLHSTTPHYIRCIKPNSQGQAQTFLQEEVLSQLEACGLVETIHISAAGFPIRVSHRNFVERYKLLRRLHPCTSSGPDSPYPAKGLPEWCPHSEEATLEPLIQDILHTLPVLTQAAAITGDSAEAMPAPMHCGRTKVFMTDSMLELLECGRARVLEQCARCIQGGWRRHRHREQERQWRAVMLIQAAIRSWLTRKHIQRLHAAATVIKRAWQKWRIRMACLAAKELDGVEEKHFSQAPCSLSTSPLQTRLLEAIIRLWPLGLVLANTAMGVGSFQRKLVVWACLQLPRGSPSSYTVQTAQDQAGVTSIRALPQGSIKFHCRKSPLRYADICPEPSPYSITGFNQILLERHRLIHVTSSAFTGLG
# UniProt P04181, sequence (P04181 whole entry, looked up): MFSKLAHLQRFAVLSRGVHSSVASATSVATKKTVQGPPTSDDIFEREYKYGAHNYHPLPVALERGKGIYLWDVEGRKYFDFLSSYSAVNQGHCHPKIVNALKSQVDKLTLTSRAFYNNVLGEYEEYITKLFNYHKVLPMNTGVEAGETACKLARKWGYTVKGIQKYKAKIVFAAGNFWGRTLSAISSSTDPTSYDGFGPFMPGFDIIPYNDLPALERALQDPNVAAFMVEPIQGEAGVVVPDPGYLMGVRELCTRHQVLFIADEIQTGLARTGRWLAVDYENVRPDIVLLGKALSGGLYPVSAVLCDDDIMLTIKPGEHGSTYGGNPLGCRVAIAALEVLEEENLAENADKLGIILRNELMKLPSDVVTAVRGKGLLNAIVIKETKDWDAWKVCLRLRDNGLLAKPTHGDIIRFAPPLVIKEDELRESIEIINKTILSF
# UniProt P48645, sequence (P48645 whole entry, looked up): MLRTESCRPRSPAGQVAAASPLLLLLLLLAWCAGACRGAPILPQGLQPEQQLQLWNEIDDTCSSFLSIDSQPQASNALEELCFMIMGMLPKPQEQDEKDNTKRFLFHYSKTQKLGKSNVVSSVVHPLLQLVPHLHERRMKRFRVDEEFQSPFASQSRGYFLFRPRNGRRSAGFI
# UniProt Q9Y6R0, sequence (Q9Y6R0 whole entry, looked up): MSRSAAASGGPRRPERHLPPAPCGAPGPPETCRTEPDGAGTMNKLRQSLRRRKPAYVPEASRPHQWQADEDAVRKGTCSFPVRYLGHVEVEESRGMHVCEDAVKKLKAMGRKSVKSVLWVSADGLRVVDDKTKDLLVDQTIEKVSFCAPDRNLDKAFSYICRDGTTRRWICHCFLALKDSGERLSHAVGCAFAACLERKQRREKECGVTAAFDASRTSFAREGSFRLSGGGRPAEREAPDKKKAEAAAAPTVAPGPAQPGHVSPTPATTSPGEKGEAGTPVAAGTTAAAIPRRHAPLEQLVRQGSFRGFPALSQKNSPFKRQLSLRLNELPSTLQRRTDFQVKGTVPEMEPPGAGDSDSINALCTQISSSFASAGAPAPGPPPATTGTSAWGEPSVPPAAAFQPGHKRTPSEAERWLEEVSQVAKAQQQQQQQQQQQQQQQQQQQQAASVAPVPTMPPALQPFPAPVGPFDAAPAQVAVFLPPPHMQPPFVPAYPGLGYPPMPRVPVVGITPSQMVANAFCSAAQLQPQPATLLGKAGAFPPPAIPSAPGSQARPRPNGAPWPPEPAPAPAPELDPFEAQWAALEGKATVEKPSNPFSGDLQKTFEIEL
# UniProt O43913, sequence (O43913 whole entry, looked up): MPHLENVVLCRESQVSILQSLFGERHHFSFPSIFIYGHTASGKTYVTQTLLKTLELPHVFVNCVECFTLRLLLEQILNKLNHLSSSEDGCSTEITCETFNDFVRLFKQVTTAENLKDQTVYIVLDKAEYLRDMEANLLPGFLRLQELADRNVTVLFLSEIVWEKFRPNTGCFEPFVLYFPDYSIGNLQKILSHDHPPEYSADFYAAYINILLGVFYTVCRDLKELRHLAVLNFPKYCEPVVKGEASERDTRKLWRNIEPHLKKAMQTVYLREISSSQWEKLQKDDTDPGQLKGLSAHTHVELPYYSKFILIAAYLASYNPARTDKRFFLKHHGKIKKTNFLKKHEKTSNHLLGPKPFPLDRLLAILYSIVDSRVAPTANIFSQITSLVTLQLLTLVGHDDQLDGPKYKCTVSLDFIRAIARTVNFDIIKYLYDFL
# UniProt Q69YL0, sequence (Q69YL0 whole entry, looked up): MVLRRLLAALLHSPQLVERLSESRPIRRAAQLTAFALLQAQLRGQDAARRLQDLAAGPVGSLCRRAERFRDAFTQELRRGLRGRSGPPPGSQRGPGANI
# UniProt Q9UH92, sequence (Q9UH92 whole entry, looked up): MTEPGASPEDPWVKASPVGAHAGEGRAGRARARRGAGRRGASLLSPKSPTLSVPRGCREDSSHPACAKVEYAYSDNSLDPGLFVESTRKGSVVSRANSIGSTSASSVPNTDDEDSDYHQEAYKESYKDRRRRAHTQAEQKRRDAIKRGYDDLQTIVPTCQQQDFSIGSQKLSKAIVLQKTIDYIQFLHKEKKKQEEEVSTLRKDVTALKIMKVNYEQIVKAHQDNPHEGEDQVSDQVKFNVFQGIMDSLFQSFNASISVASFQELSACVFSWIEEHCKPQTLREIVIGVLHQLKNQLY
# UniProt O75438, sequence (O75438 whole entry, looked up): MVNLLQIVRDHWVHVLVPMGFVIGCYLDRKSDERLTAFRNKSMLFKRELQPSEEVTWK
row,Target,log2 fold change
1,MTFR1L (UniProt Q9H019),-0.038
2,NUP98 (UniProt P52948),-0.044
3,NECTIN2 isoform 2 (UniProt Q92692),0.006
4,MRPS16 (UniProt Q9Y3D3),-0.053
5,MLX (UniProt Q9UH92),-0.11
6,OPHN1 (UniProt O60890),0.093

# Compound: Cn1cc(-c2ccc3c(c2)CCN3C(=O)Cc2cccc(C(F)(F)F)c2)c2c(N)ncnc21
# Assay: as above
# Summary of the method: as §1
row,Target,log2 fold change
1,NMU (UniProt P48645),-0.394
2,NIPSNAP3B (UniProt Q9BS92),0.109
3,NFYB (UniProt P25208),-0.012
4,MYLK (UniProt Q15746),-0.107
5,NAGPA (UniProt Q9UK23),0.023
6,NNMT (UniProt P40261),0.052
7,NKAP (UniProt Q8N5F7),-0.033
8,MMADHC (UniProt Q9H3L0),-0.138
9,OGFOD2 (UniProt Q6N063),-0.011
10,NUP160 (UniProt Q12769),-0.025
11,NPM3 (UniProt O75607),0.043
12,P4HA2 (UniProt O15460),-0.102
13,"NA, A0A494C071",0.001
14,MOB2 isoform 3 (UniProt Q70IA6),-0.069
15,MT-ND2 (UniProt P03891),0.279
16,NRDC isoform 2 (UniProt O43847),-0.01
17,"NA, A0A2R8Y3M9",0.503

row,Target,log2 fold change
1,MRFAP1 (UniProt Q9Y605),-0.024
2,NCBP2AS2 (UniProt Q69YL0),0.002
3,OAT (UniProt P04181),0.026
4,NDFIP1 (UniProt Q9BT67),-0.038
5,NME2P1 (UniProt O60361),-0.081
6,MOB3B (UniProt Q86TA1),0.222
7,MYO19 (UniProt Q96H55),-0.099
8,MYH16 (UniProt Q9H6N6),0.068
9,ORC5 (UniProt O43913),0.067
10,NDUFB1 (UniProt O75438),0.004
11,NUMBL (UniProt Q9Y6R0),0.041
12,NELFCD (UniProt Q8IXH7),0.061
13,MTFR1L (UniProt Q9H019),0.07
14,NUP98 (UniProt P52948),-0.026
15,MRPS16 (UniProt Q9Y3D3),0.049
16,MLX (UniProt Q9UH92),-0.054
17,OPHN1 (UniProt O60890),0.028

# Compound: Cn1cc(-c2ccc3nnc(C(F)(F)c4ccc5ncccc5c4)n3n2)cn1
# Assay: as above
# Summary of the method: as §1
row,Target,log2 fold change
1,NMU (UniProt P48645),-0.11
2,NFYB (UniProt P25208),-0.06
3,MYLK (UniProt Q15746),-0.128
4,NKAP (UniProt Q8N5F7),-0.253
5,MMADHC (UniProt Q9H3L0),-0.063
6,OGFOD2 (UniProt Q6N063),0.132
7,OVCA2 (UniProt Q8WZ82),-0.003
8,NUP160 (UniProt Q12769),-0.034
9,NPM3 (UniProt O75607),-0.028
10,P4HA2 (UniProt O15460),-0.02
11,MOB2 isoform 3 (UniProt Q70IA6),0.056
12,MT-ND2 (UniProt P03891),0.11
13,NRDC isoform 2 (UniProt O43847),-0.044
14,"NA, A0A2R8Y3M9",-0.117
15,MRFAP1 (UniProt Q9Y605),0.011
16,NCBP2AS2 (UniProt Q69YL0),0.021
17,OAT (UniProt P04181),0.061
18,MON1A (UniProt Q86VX9),-0.009
19,NDFIP1 (UniProt Q9BT67),-0.072
20,NME2P1 (UniProt O60361),-0.013
21,MYO19 (UniProt Q96H55),-0.069
22,ORC5 (UniProt O43913),0.044
23,MSL1 (UniProt Q68DK7),-0.019
24,NUMBL (UniProt Q9Y6R0),0.097
25,MTFR1L (UniProt Q9H019),0.001
26,NUP98 (UniProt P52948),-0.075
27,NECTIN2 isoform 2 (UniProt Q92692),-0.129
28,MRPS16 (UniProt Q9Y3D3),0.092
29,MLX (UniProt Q9UH92),-0.097
30,OPHN1 (UniProt O60890),0.099

# Compound: Cn1cncc1[C@@](N)(c1ccc(Cl)cc1)c1ccc2c(c1)c(-c1cccc(Cl)c1)cc(=O)n2C [tipifarnib]
# Assay: as above
# Summary of the method: as §1
row,Target,log2 fold change
1,NMU (UniProt P48645),0.276
2,NIPSNAP3B (UniProt Q9BS92),-0.018
3,NFYB (UniProt P25208),-0.019
4,MYLK (UniProt Q15746),0.047
5,NAGPA (UniProt Q9UK23),0.245
6,NNMT (UniProt P40261),-0.002
7,NKAP (UniProt Q8N5F7),-0.138
8,MMADHC (UniProt Q9H3L0),0.024
9,OVCA2 (UniProt Q8WZ82),-0.059
10,NUP160 (UniProt Q12769),-0.042
11,NPM3 (UniProt O75607),0.071
12,P4HA2 (UniProt O15460),0.007
13,MOB2 isoform 3 (UniProt Q70IA6),0.013
14,MT-ND2 (UniProt P03891),0.383
15,NRDC isoform 2 (UniProt O43847),-0.129
16,"NA, A0A2R8Y3M9",0.08
17,MRFAP1 (UniProt Q9Y605),-0.261

row,Target,log2 fold change
1,NCBP2AS2 (UniProt Q69YL0),-0.001
2,OAT (UniProt P04181),-0.004
3,MON1A (UniProt Q86VX9),0.082
4,NME2P1 (UniProt O60361),-0.055
5,MOB3B (UniProt Q86TA1),0.01
6,MYO19 (UniProt Q96H55),0.048
7,MYH16 (UniProt Q9H6N6),-0.248
8,ORC5 (UniProt O43913),0.031
9,MSL1 (UniProt Q68DK7),-0.065
10,NDUFB1 (UniProt O75438),0.038
11,NUMBL (UniProt Q9Y6R0),0.068
12,NELFCD (UniProt Q8IXH7),0.035
13,MTFR1L (UniProt Q9H019),-0.062
14,NUP98 (UniProt P52948),0.005
15,MRPS16 (UniProt Q9Y3D3),-0.094
16,MLX (UniProt Q9UH92),-0.122
